The whole screen tested about 340,000 compounds, of which about 1,200 (0.35%) were called active. The list comes from a sample in which actives are over-represented; it also holds similar structures and randomly drawn compounds. Values without a mark were called inactive.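 Rule for the calls: active = potentiation over 3 SD above the plate norm (cut at about 30% in these data); inactive = the rest.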
The compounds below were run against D(2) dopamine receptor (Homo sapiens) (UniProt P14416) (assay: HTS Assay for Positive Allosteric Modulators of the Human D2 Dopamine Receptor: Primary Screen for Potentiators). Settings: HEK293 T-REx D2, calcium flux, EC20 dopamine potentiation; at 10 µM; active compounds read high.
Description: NIH Chemical Genomics Center [NCGC] NIH Molecular Libraries Probe Centers Network [MLPCN] MLPCN Grant: NS064831-01 Assay Submitter (PI): David Sibley Dopamine receptors (DARs) are involved in the etiology and/or therapy of a number of neuropsychiatric and endocrine disorders. For instance, all receptor-based antiparkinsonian drugs work via stimulating the D2 DAR subtype whereas all FDA-approved antipsychotic agents are antagonists of this receptor. […] There are three different types of allosteric modulators that we are seeking, two of which will stimulate or augment receptor signaling, allosteric agonists and potentiators, while the third, allosteric antagonists, will attenuate receptor signaling. The present primary screening assay measures compound potentiation of an EC20 dopamine response by tracking calcium flux in a […], inducible Hek293 Trex D2 cell line.
Freshly passaged cells are plated in 1536 well black, clear bottom plates at a density of 4000 cells/well in 3 ul of complete media containing 1x tetracycline inducer. After an overnight incubation at 30 C in 5% CO2, cells are loaded with 2 ul of the no wash Calcium Assay Kit (ABD Bioquest) and incubated at room temperature for 30 to 90 minutes. A 10 cycle (1 second/cycle) baseline measurement is taken and then the FDSS online 1536 pintool delivers 23 nl of compound library (as well as dopamine controls) to the plate. The plate is measured for kinetically at 1 cycle/sec for 180 seconds and is considered to be the agonist portion of the assay (eg, compounds which activate a positive calcium response during this portion are flagged as potential agonists). Following the 180 second read, 1 ul of an EC20 of dopamine is delivered by an onboard pipette head. Measurements are taken kinetically for an additional 180 seconds.
Note: 0% is about no effect.

D(2) dopamine receptor (Homo sapiens), sequence (P14416 whole entry, looked up): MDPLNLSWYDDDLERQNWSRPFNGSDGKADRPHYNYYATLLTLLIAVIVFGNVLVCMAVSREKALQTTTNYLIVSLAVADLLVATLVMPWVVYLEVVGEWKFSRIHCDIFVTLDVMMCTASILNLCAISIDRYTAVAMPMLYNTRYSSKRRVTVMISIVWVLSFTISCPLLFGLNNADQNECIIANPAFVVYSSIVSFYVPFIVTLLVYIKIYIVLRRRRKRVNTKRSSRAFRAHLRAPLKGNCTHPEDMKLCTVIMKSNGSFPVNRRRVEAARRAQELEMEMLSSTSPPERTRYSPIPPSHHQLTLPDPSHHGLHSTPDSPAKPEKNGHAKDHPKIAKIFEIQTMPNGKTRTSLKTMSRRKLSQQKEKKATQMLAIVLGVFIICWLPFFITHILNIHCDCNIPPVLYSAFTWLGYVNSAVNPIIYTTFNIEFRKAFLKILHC

SMILES	potentiation
CCOC(=O)C1CCN(c2ncnc3c2c(-c2ccccc2)cn3-c2cccc(C)c2)CC1	-2.84%
CCOC(=O)N1CCc2c(sc(NCc3cccc(F)c3)c2C(=O)Nc2ccccc2OCC)C1	-0.26%
O=C(Nc1nnc(C2CC(=O)N(c3ccc(Cl)cc3)C2)s1)c1ccco1 (stereo not drawn)	-13.1%
COc1ccccc1NC(=O)c1oc2ccccc2c1NC(=O)C(C)C	-4.17%
O=C(Nc1ccc(S(=O)(=O)N2CCCCC2)cc1)c1cnccn1	30.4% (active)
CC1=NCCN1S(=O)(=O)c1cccc([N+](=O)[O-])c1	12.8%
Clc1ccc(CSc2nncn3c2cc2occc23)cc1	0.301%
CC(C)(C)NS(=O)(=O)c1ccc(NC(=O)NC2CCCCC2)cc1	38% (active)
CCOC(=O)c1ccc(NC(=S)N2CCCC2)cc1	8.15%
CCN(CC(=O)Nc1ccccc1OC)C(=O)CC1CC2CCC1C2 (stereo not drawn)	5.39%
CCc1ccc(NC(=O)c2nn(-c3ccc(C)cc3)c(=O)n(C)c2=O)cc1	11.1%
O=C(NCc1cc(F)cc(C(F)(F)F)c1)C1CCC(=O)N(C2CCCC2)C1 (stereo not drawn)	39% (active)
Cc1ccc(C)c(NC(=O)c2ccc3nccnc3c2)c1	10.6%
COc1ccc(-n2ccn(CC(=O)Nc3ccc(C)c(C)c3)c(=O)c2=O)cc1OC	6.27%
CCN1CCN(C(c2ccc(C)cc2)c2c(O)cc(C)n(Cc3ccco3)c2=O)CC1 (stereo not drawn)	6.89%
FC(F)Oc1ccccc1C1CC(c2ccc(Br)s2)Nc2ncnn21 (stereo not drawn)	31.8% (active)
CCn1c(CN2CCC(C)CC2)nc2cc(NC(=O)c3ccccc3[N+](=O)[O-])ccc21	-38.3%
Cc1ccc(O)c(NC(=O)CCS(=O)(=O)c2nc(-c3ccc4c(c3)OCO4)cc(C(F)(F)F)n2)c1	5.96%
Nc1ncc(S(=O)(=O)Nc2ccc(OC(F)(F)F)cc2)cn1	-3.21%
Cc1c(NC(=O)CSc2nnnn2-c2ccc(C(=O)O)cc2)c(=O)n(-c2ccccc2)n1C	-3.5%
CCn1c2ccccc2c2cc(CN3CCN(Cc4cccc(Cl)c4)CC3)ccc21	-11.2%
O=C(CC1(O)C(=O)N(CN2CCOCC2)c2ccccc21)c1ccccc1 (stereo not drawn)	-7.42%
Cc1cccc(C(=O)N2c3nc(-c4ccco4)nn3C3(CCCCC3)[C@@H]3CCCC[C@@H]32)c1	11.9%
Cc1cccc(Cn2c(=O)n(CCC(=O)NCCc3ccc(Cl)cc3)c(=O)c3sccc32)c1	13%

SMILES	potentiation
O=C(Nc1c(-c2ccc(F)cc2)nc2ccccn12)c1cccc(F)c1	12.9%
NC(=O)c1sc2nc3c(c(-c4ccccc4)c2c1N)CCC3	37.2% (active)
CC(=O)Nc1ccc(S(=O)(=O)Nc2cccc(NC(=O)C(C)(C)C)c2)cc1	0.479%
Cc1c(NC(=O)Nc2ccccc2Cl)sc(=S)n1C	37% (active)
Cc1c(Cl)cccc1NC(=O)Nc1ccc(C(=O)N2CCCC2)cc1	-6.53%
Cc1ccccc1CNC(=O)CCc1cn(Cc2ccccc2C)c2ccccc12	-1.4%
COc1ccc(Cl)cc1-n1c(C)cc(C(=O)OCC(=O)N2CC(=O)Nc3ccccc32)c1C	-19.1%
CCc1ccc(NS(=O)(=O)c2ccc3[nH]cc(C(=O)NCCc4cccc(C)c4)c(=O)c3c2)cc1	-7.11%
COc1ccc(Cn2ccnc2SCC(=O)Nc2ccc3c(c2)OCO3)cc1	1.53%
Cn1nnnc1SCCNCc1ccc(Cl)c(Cl)c1	-14.4%
CC(=O)Nc1cccc(C(=O)OCC(=O)Nc2nnc(-c3ccccc3)o2)c1	4.87%
CCOC(=O)Cc1csc(NC(=O)CSc2ccc(Br)cc2)n1	-0.963%
O=C(NCc1cccc(Cl)c1)C1CCC(=O)N(C2CC2)C1 (stereo not drawn)	-9.09%
Cc1cc(C)cc(OCC(=O)Nc2c(C(=O)c3ccccc3)oc3ccccc23)c1	-6.36%
O=C(CC12CC3CC(CC(C3)C1)C2)Nc1ccc2c(c1)COC2=O	-3.01%
COc1cccc(CNC(=O)CCC(=O)N2CC3CCCN3c3ccccc32)c1 (stereo not drawn)	-3.32%
CCC(C)n1[nH]c(=O)cc1N (stereo not drawn)	2.87%
Cc1ccc(NC(=O)CSc2nc3c([nH]c4ccccc43)c(=O)n2-c2ccccc2)cc1Cl	0.276%
NC(=O)CSc1nc2c(oc3ccccc32)c(=O)n1Cc1ccccc1	4.88%
CC(=O)NS(=O)(=O)c1ccc(NC(=S)NC(=O)C(C)(C)C)cc1	33.2% (active)
O=C(CCNS(=O)(=O)c1ccccc1)NCCCc1ccccc1	-12.4%
Cc1ccc2nc(COc3cccc(NC(=O)Nc4ccc(C)c(Cl)c4)c3)cc(=O)n2c1	-1.63%
COc1ccc(-c2nc(S(=O)(=O)c3ccccc3)c(N3CCCCC3)o2)cc1	-5.46%
Cn1c(=O)[nH]c(=O)c2c1nc(NCCc1ccccc1)n2Cc1ccc(F)cc1	-10.3%

SMILES	potentiation
CN(c1ccc(C(=O)NCCC2=CCCCC2)cc1)S(C)(=O)=O	-10.3%
CCOc1ccc(S(=O)(=O)Nc2ccc(C(=O)NCCCN3CCCC3=O)cc2)cc1	11.5%
COc1ccc(C(=O)OCC(=O)N2CC(=O)Nc3ccccc32)cc1Br	-9.38%
CC(c1ccccc1)n1c(NCCCn2ccnc2)nc2c1c(=O)[nH]c(=O)n2C (stereo not drawn)	-8.07%
CCN1CCc2nc3sc(C(=O)Nc4ccccc4OC(F)(F)F)c(N)c3cc2C1	3.95%
COc1ccccc1N1CCN(C(=O)c2cc(-c3ccc(Cl)c(Cl)c3)on2)CC1	69.4% (active)
O=C(COc1ccc(Cl)cc1)N1CCN(c2cccc(C(F)(F)F)c2)CC1	35.5% (active)
Clc1ccc(C2CC(c3cccs3)n3ncnc3N2)cc1Cl (stereo not drawn)	-0.578%
O=C(CCS(=O)(=O)c1ccccc1)N(Cc1cccnc1)c1nc2c(F)cccc2s1	-2.05%
CCCN(CC(=O)Nc1ccccc1OC)C(=O)CCC(=O)c1ccc(F)cc1	30.4% (active)
COc1ccc(NC(=O)CSc2nccn2C2CCCC2)cc1OC	7.4%
COc1cccc(-n2cc(C(=O)NCc3cccc(Cl)c3)c3ccccc3c2=O)c1	3.92%
Cc1nc2ccccc2n1CC(=O)N/N=C/c1cccs1	0.665%
CCOc1ccc(C(=O)NCCCN2CCCC2=O)cc1	30.7% (active)
COc1ccc(C(C)=O)cc1CSc1nc2nc(C)cc(C)n2n1	34.5% (active)
COc1cccc(Cn2c(SCc3ccc(C(=O)N4CCCCC4)cc3)nc3ccncc32)c1	0.981%
COc1ccc(CCNC(=O)c2cc(=O)c3c(C)cc(C)cc3o2)cc1OC	-14.8%
O=C(NCCCN1CCCC1=O)c1ccc(S(=O)(=O)Nc2ccccc2)cc1	3.61%
CCOC(=O)C1CCN(c2ncnc3c2oc2ccc(Br)cc23)CC1	34.7% (active)
Cc1nnc(NCc2ccccc2)c2c1nnn2Cc1ccc(F)cc1	-11.5%
CCOc1ccc(NC(=S)N2CCCCCC2)cc1	30.1% (active)
Cc1sc2nc(CC(N)=O)[nH]c(=O)c2c1-c1ccccc1	9.95%
Cc1cn(C)c(CC(=O)NCc2ccccc2)c1C(=O)O	5.5%
COc1ccc(CNC(=O)C2CC(c3ccc(C(F)(F)F)cc3)=NO2)cc1 (stereo not drawn)	11.9%

SMILES	potentiation
COc1cccc(NC(=O)C2C(c3ccccc3)C2(Cl)Cl)c1 (stereo not drawn)	-7.1%
COc1ccccc1-c1cc(C(=O)N2CCCCC2)no1	-22.4%
CCc1cc2c(=O)n(-c3ccccc3)c(SCC(=O)O)nc2s1	-3.23%
COc1ccccc1CNC(=O)C(=O)NCC(c1ccco1)S(=O)(=O)c1ccc(F)cc1 (stereo not drawn)	11.5%
NS(=O)(=O)c1cccc(NC(=O)CC23CC4CC(CC(Br)(C4)C2)C3)c1	38.8% (active)
COc1cn(CC(=O)Nc2cccc(C)c2C)c(CN2CCCCC2)cc1=O	-2.25%
COc1ccc(S(=O)(=O)N2CCC(C(=O)NCc3ccco3)CC2)cc1C	6.74%
Cc1ccc(SCCSc2ncccn2)cc1	-3.01%
CC(C)CCC(C)NC(=O)c1ccc2nccnc2c1 (stereo not drawn)	36.8% (active)
Cc1cc(C)c2oc(-c3cccc(NC(=O)c4cccc(F)c4)c3C)nc2c1	-6.15%
CCOc1cc2c(cc1OCC)C(C(=O)O)C(c1ccc(OC)c(O)c1)N(C)C2=O (stereo not drawn)	-25.6%
COC(=O)COc1ccc(S(=O)(=O)N2CCOCC2)cc1	-3.49%
C=CCn1cc(-c2cccc(C(F)(F)F)c2)cc(C#N)c1=O	-3%
COc1cc(Cl)ccc1Nc1ncc(C(=O)N2CCN(c3ccccc3OC)CC2)c2ccccc12	-3.04%
CC1=CC(C)(C)NC(=S)N1NC(=O)c1ccccc1Cl	35.1% (active)
CC(C)(C)C(=O)CCN1C(=O)C2(OCCO2)c2ccccc21	31.3% (active)
COc1cccc(C(c2c(O)cc(C)n(Cc3ccco3)c2=O)N2CCN(c3ccccc3)CC2)c1 (stereo not drawn)	-2.97%
COc1cccc(-c2nc(CS(=O)(=O)CC(=O)N3CCN(c4cc(C)ccc4C)CC3)c(C)o2)c1	20.2%
CCCCOc1ccc(CN2C(=O)C(=O)c3cc(Br)cc(C)c32)cc1OC	21.8%
Cc1cc(C)n(S(=O)(=O)c2cccc([N+](=O)[O-])c2)n1	2.11%
C[N+](C)(C)CCNC(=O)c1c(O)c2c([nH]c1=O)CCCC2	13.8%

— PubChem BioAssay AID485347 (National Center for Advancing Translational Sciences (NCATS), 2010)
